# In PubChem BioAssay (Tox21):
# Records with an inconclusive call do not appear. Values without a mark were called inactive. The source made the active and inactive calls. Calls follow the shape of the full dose curve.
# Test: qHTS assay for small molecule disruptors of the mitochondrial membrane potential - cell viability (AID 720634);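 also: human HepG2 liver cancer cells; nearly all actives have a fitted effect of over 20% in size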
# Conditions: HepG2 viability, ATP luminescence (CellTiter-Glo), 1 h; series mostly up to 83.2 µM; activity change, negative = cytotoxicity: at the top concentration
# Text: U.S. Tox21 Program National Center for Advancing Translational Sciences [NCATS] NIH Chemical Genomics Center [NCGC] U.S. Environmental Protection Agency [EPA] National Institutes of Environmental Health Sciences [NIEHS] National Toxicology Program [NTP] U.S. Food and Drug Administration [FDA] Tox21 Assay Overview: Mitochondrial membrane potential (MMP), one of the parameters for mitochondrial function, is generated by mitochondrial electron transport chain that creates an electrochemical gradient by a series of redox reactions. This gradient drives the synthesis of ATP, a crucial molecule for various cellular processes. Measuring MMP in living cells is commonly used to assess the effect of chemicals on mitochondrial function; decreases in MMP can be detected using lipophilic cationic fluorescent dyes. […] The dye accumulates in the mitochondria of healthy cells as aggregates, with red fluorescence. The mitochondrial potential decreases and the dye could not accumulate in the mitochondria and remains in the cytoplasm in monomers, with green fluorescence. In addition to the mitochondrial potential assay, these cells were also used to test the cytotoxicity by determining the cell viability in the culture based on the quantitation of ATP present. The cytotoxicity was measured in the same assay well of MMP assay.
# Tox21 Assay Protocol Summary: 2,000 HepG2 cells in 5 uL/well were dispensed into black, clear-bottom 1536-well plates using a Multidrop Combi (Thermo Scientific) dispenser. The assay plates were incubated for an overnight at 37 C to allow cells to attach to the wells, followed by the transfer of 23 nL compound or DMSO vehicle by a pin tool (Kalypsys). The plates were incubated for 1 hr at 37 C and 5% CO2, followed by the addition of 5 uL of 2X m-MPI dye into each well using Flying Reagent Dispenser (Aurora Discovery) and then CellTiter-Glo reagent was added at 4 uL/well and incubated 30 min at room temperature. Then luminescence intensity was quantified on a ViewLux CCD-based plate reader.
# % is scaled to controls: 0 for no effect and ±100 for the full control effect.
Structure (SMILES),"activity change, negative = cytotoxicity",outcome
OCCCCC(O)CO (stereo not given),11.6%,
COC(=O)c1ccccc1C(=O)c1ccc(OCCN2CCCCC2)cc1,-3.36%,
CCCCC(CC)COCCO (stereo not given),9.22%,
CCCCCCN,-3.04%,
O=C(c1ccc(O)cc1)c1ccc(O)c(O)c1O,-5.98% [at 95.3 µM],
CCCCOCCOC(=O)COc1nc(Cl)c(Cl)cc1Cl,12.8%,
CCCOC(=O)C(C)O (stereo not given),5.76% [at 95.3 µM],
CCCCNC1CC(C)(C)NC(C)(C)C1,5.63%,
O=C(OCc1ccccc1)C(=O)OCc1ccccc1,-5.24%,
O=C1c2ccccc2C(=O)N1CCl,6.35%,
C[C@@H](Oc1ccc(CNC(=O)c2cccnc2Oc2ccc3c(c2)OCO3)c(F)c1)C(=O)O,6.32%,
CCCCCCCCC1CCC(=O)O1 (stereo not given),14.1%,
CN(C)C(=O)CNC(=O)Cc1ccccc1,16.5%,
CCCCCCCCCC(C)=O,13% [at 95.3 µM],
CC(CN)CC(C)(C)CCN (stereo not given),5.54% [at 95.3 µM],
O=C(NCCN1CCOCC1)c1ccc(Cl)cc1,,inactive
CN=C(NC#N)Nc1ccc(C2=NNC(=O)CC2C)cc1 (stereo not given),2.47%,
CC(C(=O)O)c1ccc2c(c1)CC(=O)c1ccccc1S2 (stereo not given),5.33%,
O=C(O)c1cc(Br)c(O)c(Br)c1,5.24%,
CCCC(=O)C(C)=O,6.96%,

Structure (SMILES),"activity change, negative = cytotoxicity",outcome
CN(C)CCOCCO,-4.74%,
ClCCCl,-0.829%,
N[C@@H](CCC(=O)Nc1ccc([N+](=O)[O-])cc1)C(=O)O,-1.39%,
CCCCNc1ccc(C(=O)OCCN(C)C)cc1,-21.7% [at 39.1 µM],
CC(C)C(=O)OCCc1ccccc1,5.05%,
C=C(C)C(=O)OCCNC(C)(C)C,6.19%,
CCOc1cc(NC(C)=O)ccc1C(=O)OC,-8.28%,
Nc1ccc([N+](=O)[O-])c(N)c1,-3.79%,
C[Si](C)(C)C,-7.92%,
CCCC/C=C/C=C\C=O,-5.41%,
O=C(CS(=O)Cc1ccco1)NC/C=C\COc1cc(CN2CCCCC2)ccn1 (stereo not given),-8.72%,
N#Cc1ccc(C(=O)O)cc1,11.9%,
CCOCCOCCOCC,11.2%,
O=C(O)C(=O)Cc1ccccc1,8.89%,
Cc1ccsc1/C=C/C1=NCCCN1C,13.7% [at 39.1 µM],
O=Cc1ccc(Cl)c(Cl)c1,1.57% [at 95.3 µM],
CC(=O)OC(C)OC(=O)C(C)c1ccc(-c2ccccc2)c(F)c1 (stereo not given),,inactive
CC(CC=O)CCCC(C)(C)O (stereo not given),,inactive
CC(C)=CCOC(=O)c1ccccc1,-7.9%,
CN1CCN(CC(=O)N2c3ccccc3C(=O)Nc3cccnc32)CC1,7.07%,
